The text below walks through data of PMC7819943, “Rice protein-binding microarrays: a tool to detect cis-acting elements near promoter regions in rice”.

Over roughly 35,000 sequences, “fluorescence intensity (a.u.)” has its median near 10,000; the highest 2% begin near 52,000. The sample holds the highest values, similar sequences and a random draw of the others, so the mix is not that of the screen.

The assay concerns the target T1, OsWOX13 (Oryza sativa, UniProt Q5QMM3 1-267).
T1 sequence: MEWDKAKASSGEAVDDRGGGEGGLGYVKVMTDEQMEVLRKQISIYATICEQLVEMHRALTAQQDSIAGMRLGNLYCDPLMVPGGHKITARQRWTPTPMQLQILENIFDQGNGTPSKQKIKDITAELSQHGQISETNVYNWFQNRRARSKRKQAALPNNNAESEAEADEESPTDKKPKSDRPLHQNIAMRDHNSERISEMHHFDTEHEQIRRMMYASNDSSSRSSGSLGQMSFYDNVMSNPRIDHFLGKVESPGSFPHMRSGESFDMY
Nature of the assay: protein-binding microarray (RPBM); PBS, 2% BSA, 51.3 ng/ul salmon testes DNA, 50 uM zinc acetate, 200 nM TF, 25 C, 1 h; high values mean tight binding. The note with it: protein: recombinant; tags: N-terminal polyhistidine and DsRed monomer fusion (pET32a); label: CyDye5-dUTP incorporated in the synthesized complementary strand; 3' TTTTT single-stranded linker to array surface; dsDNA, one strand shown. The method in brief: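 The binding signal is fluorescence intensity per feature, in arbitrary units, read on an Axon 4000B scanner. Polyhistidine- and DsRed-tagged transcription factors (N-terminal fusions) from E. coli BL21-CodonPlus were purified on Ni–NTA and applied at 200 nM for 1 h at 25 °C to a double-stranded, BSA-blocked custom Agilent array in buffer with 50 µM zinc acetate.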
As for “ATACACCAGTTGATTATAATGACAGTGATATTATGGTGGACGGAGTCACCTAGTGCAG”, the binding signal was 17800 fluorescence intensity (a.u.).
To “ACATCATTGACATAATATGATTTAACAACAAACAATTTAGCGGAGTCACCTAGTGCAG” belongs 34800 fluorescence intensity (a.u.); to “TACGTGTGTTGATTTCCGTGACATATGCATAAATTTCTTTCGGAGTCACCTAGTGCAG”, 3870 fluorescence intensity (a.u.).
“CCTGATTAATTGTTAATTTTGCTGATGCAGCTGTTGCTTGCGGAGTCACCTAGTGCAG”: the binding signal is 65000 fluorescence intensity (a.u.).
In the case of “TGAAAATTTTGTCGGAAATTTATCAGTGTATCAACTGTCTCGGAGTCACCTAGTGCAG” it was 6470 fluorescence intensity (a.u.); in that of “CCAATTGACTATATATAACATAGTACTTGCTAGCTTAATTCGGAGTCACCTAGTGCAG”, 3640 fluorescence intensity (a.u.).
For “TGATTAAAATTGACATTAAAATTATAGTTTTGTGATGACTCGGAGTCACCTAGTGCAG”, the binding signal was 19100 fluorescence intensity (a.u.).
In the case of “TCCATTTATCCCGATAATTTGTACTACATTTGTATAGGCCCGGAGTCACCTAGTGCAG” it was 5670 fluorescence intensity (a.u.); in that of “AATAATTGAATATATTTTCATAATAAATGTGTGTTGAGTTCGGAGTCACCTAGTGCAG”, 38400 fluorescence intensity (a.u.).
In the case of “TTGAGTCTAATTAGTCCATGATTAGCCATAAGTGCTACAGCGGAGTCACCTAGTGCAG” it was 30600 fluorescence intensity (a.u.); in that of “TCTGTATGGTCTACTTGTTTGATTGATTGATAATTTTACACGGAGTCACCTAGTGCAG”, 22300 fluorescence intensity (a.u.).
As for “AATAATCATACTAATTATATAAGTATATACTAAATATTATCGGAGTCACCTAGTGCAG”, the binding signal is 7370 fluorescence intensity (a.u.).
With “CTAATTGATTAGTAAACTATTTATATAGGACTGTTGTTTTCGGAGTCACCTAGTGCAG”, the binding signal was 58300 fluorescence intensity (a.u.).
In the case of “AATAATTAAATTTGATATAATAAATTAATATGTGATATGTCGGAGTCACCTAGTGCAG” it was 35700 fluorescence intensity (a.u.).
In the case of “TCGCTATAATTGACAGCGACCCTACCTTGGGCCACCGGACCGGAGTCACCTAGTGCAG” it was 57100 fluorescence intensity (a.u.); in that of “GCATAACTAATTGTTGTTGCACATATTTTCTTTATAAAGCCGGAGTCACCTAGTGCAG”, 15500 fluorescence intensity (a.u.).
To “GTTGAGATTAATTGTTCTATACTACTTTCTCTATCTAAAACGGAGTCACCTAGTGCAG” belongs 7990 fluorescence intensity (a.u.).
With “CCTTCGATTATTGGCACGGATTGTTTATCCAGGTAAGACTCGGAGTCACCTAGTGCAG”, the binding signal was 13300 fluorescence intensity (a.u.).
For the sequence “AATTAATCAGCCAATCACAATCTCTCAAACTACACGGACTCGGAGTCACCTAGTGCAG”, the binding signal is 35500 fluorescence intensity (a.u.).
Consider “AATTAATTGTCTGATCAGTGATCTTTATTAACTGTCGACGCGGAGTCACCTAGTGCAG”, for which the binding signal was 28400 fluorescence intensity (a.u.).
In the case of “GGTCCAATCAACATGAATAACAAAACAAAGGAAATGGATTCGGAGTCACCTAGTGCAG”, the binding signal is 17100 fluorescence intensity (a.u.).
In the case of “TATTGATTAAATTTAATTTATAGATAGACTAATATTTTACCGGAGTCACCTAGTGCAG” it was 29800 fluorescence intensity (a.u.).
To “ATCATAATTAAATATATTTTCATAATAAATTTGTCTTTAGCGGAGTCACCTAGTGCAG” belongs 31000 fluorescence intensity (a.u.); to “TTGGGAAACGGAGGAAGTAATTAATTAGTCTTTGTGGAAACGGAGTCACCTAGTGCAG”, 3790 fluorescence intensity (a.u.).
“TTAATTAACTCAGCTTCTAGTTCATATGACTCTTGCTAATCGGAGTCACCTAGTGCAG”: the binding signal is 8400 fluorescence intensity (a.u.).
On to “AATTAATAATTGCAATAGTTAGGTTATGAAGACTTCAGAGCGGAGTCACCTAGTGCAG”, for which the binding signal is 15300 fluorescence intensity (a.u.).
Turning to “AATTTAATTAATTATGACTTCAGCTTGGTAGGTTCAGTTGCGGAGTCACCTAGTGCAG”, the binding signal was 53000 fluorescence intensity (a.u.).
For “AATATTTATGTTAATTATATATAGCTAATTATGATAATAGCGGAGTCACCTAGTGCAG”, the binding signal was 18800 fluorescence intensity (a.u.).
To “ACAATCTTATAGCTAATTTATTATATATGTTAGCTTTAAGCGGAGTCACCTAGTGCAG” belongs 4320 fluorescence intensity (a.u.); to “TTGCTAATTAATTTATGTTAATTAGTAGCTAACCTAGCTGCGGAGTCACCTAGTGCAG”, 65200 fluorescence intensity (a.u.); to “AAAACAGAAAATAGCCAGTCAACCAAACAGTTGTCTTGACCGGAGTCACCTAGTGCAG”, 6230 fluorescence intensity (a.u.).
To “TGCTAATGGCGGCCATAGATTTGTACAAGTATCAGCTGAGCGGAGTCACCTAGTGCAG” belongs 4480 fluorescence intensity (a.u.); to “AATTGCTGTTGATTTGCCACTACCACTCTCCCCAACAAGTCGGAGTCACCTAGTGCAG”, 6370 fluorescence intensity (a.u.).
With “CCCACATGCCAGACTGATTGCCAGTCATGAGCAAGGGTCCCGGAGTCACCTAGTGCAG”, the binding signal was 23900 fluorescence intensity (a.u.).
In the case of “ACTGATTGCTGTTGGTCATTCCCGGGCCAGTCCCCACTCCCGGAGTCACCTAGTGCAG” it was 52400 fluorescence intensity (a.u.); in that of “ATCATAACTCCATCAGATAATTTGTGCAGAACGGCAGAACCGGAGTCACCTAGTGCAG”, 5500 fluorescence intensity (a.u.).
To “CCAGCTTAATTGAGCCTGATTAGCCGAATCCATAATTGTGCGGAGTCACCTAGTGCAG” belongs 63800 fluorescence intensity (a.u.).
To “GTGTTGAATGCACTGATTTGTTCAGTGTCTGAGATTGATGCGGAGTCACCTAGTGCAG” belongs 13100 fluorescence intensity (a.u.); to “ACGAATCTAATGAGCCTAATTAATCCATGATTAGCCTATGCGGAGTCACCTAGTGCAG”, 21200 fluorescence intensity (a.u.).
For “ATTAATTGATGCTTTGCTTGATTACTTGAGTCAGATCCAGCGGAGTCACCTAGTGCAG”, the binding signal is 63200 fluorescence intensity (a.u.).
With “AGTTCAATTGCTTTGATGAGTGAGCAGAGAGATGATGCAGCGGAGTCACCTAGTGCAG”, the binding signal is 3420 fluorescence intensity (a.u.).
On to “GAATCTATTGAGCCTAATTAATCCATGATTAGCCTATGTGCGGAGTCACCTAGTGCAG”, for which the binding signal is 7730 fluorescence intensity (a.u.).
On to “TTAATTATTTGAGCAAATTTAATGGGATGAGGGAATGATGCGGAGTCACCTAGTGCAG”, for which the binding signal is 24800 fluorescence intensity (a.u.).
In the case of “CATGGATAATTTGTTTTGGAGTGACACACTGACACTGATGCGGAGTCACCTAGTGCAG” it was 9780 fluorescence intensity (a.u.); in that of “TTGAGATGATTTACTATTAATTTAGTCTATTGTTGAGATGCGGAGTCACCTAGTGCAG”, 35700 fluorescence intensity (a.u.).
In the case of “GTTTTAATTGTTTTACTGATTTGCAAATGAGTCTGGGATGCGGAGTCACCTAGTGCAG” it was 63500 fluorescence intensity (a.u.).
As for “TCTTTACTTAATTAATTTGATGCATGTATGCCAGGATTTGCGGAGTCACCTAGTGCAG”, the binding signal is 35800 fluorescence intensity (a.u.).
Take “ATGTTGATTGGAGTCTGATAACTTGTCACTGGATGACATGCGGAGTCACCTAGTGCAG”: the binding signal is 61700 fluorescence intensity (a.u.).
For “TACACGAGATTGGAGGCACTAGGCCTCAGTACATGGCACGCGGAGTCACCTAGTGCAG”, the binding signal was 3870 fluorescence intensity (a.u.).
Turning to “CCGTGATTAGCCATAAGTGCTACAGTAACCCACATGTGCTCGGAGTCACCTAGTGCAG”, the binding signal was 57900 fluorescence intensity (a.u.).
Regarding “GGTTCAACGGTACCCTTGATTGCTATAGAGAGTGATATATCGGAGTCACCTAGTGCAG”, the binding signal is 4670 fluorescence intensity (a.u.).
To “GTCTCTGTCTCTCGCTCTGATTGAAGTGTTCTGCTGCCATCGGAGTCACCTAGTGCAG” belongs 20400 fluorescence intensity (a.u.); to “TTTTATAATTCGATGACAAATTGAGAGACCTTGGGTGTACCGGAGTCACCTAGTGCAG”, 13200 fluorescence intensity (a.u.).
To “TGTTTAAGTTTGTCCTAATTACCTGTCACATTTTCCGTGCCGGAGTCACCTAGTGCAG” belongs 8460 fluorescence intensity (a.u.).
In the case of “AAATTAATTAATACAATATATTCCTGCATGCCCTGTATAACGGAGTCACCTAGTGCAG” it was 23800 fluorescence intensity (a.u.).
“CAGTGGATGATTAATATTGATTAATTATTATAATTGTTTTCGGAGTCACCTAGTGCAG”: the binding signal was 39500 fluorescence intensity (a.u.).
